Assay outcomes as filed in PubChem.
A selection: hits, their analogues and other compounds. The true share with any hit is near 5.3%.
VACV Venus inh = vaccinia inhibition (Venus reporter); Potency, µM (series often up to 36.5 µM), actives largely listed as inhibitors; AID 720580; 0.46% of 330,000 active; Vaccinia virus Venus reporter expression, fluorescence; calls by dose curve; tested in A549 cells; note: nearly all actives have a fitted effect of over 30% in size
FMDV antiviral = blocks foot and mouth disease virus; FMDV antiviral cell-based qHTS; Potency, µM (top dose mostly 57.9 µM), hits mostly inhibitors; 1.2% of 410,000 active; calls by dose curve; tested in HEK293T cells; note: read-out not given here; nearly all actives have a fitted effect of over 45% in size
Vaccinia mCherry = vaccinia inhibition (mCherry reporter); Vaccinia virus mCherry reporter infection, fluorescence; Potency, µM (series often up to 36.5 µM), actives largely listed as inhibitors; 0.63% of 310,000 active; AID 720579; calls by dose curve; tested in A549 cells; note: nearly all actives have a fitted effect of over 35% in size
MARV entry inh = blocks Marburg virus binding to or entry into cells. 1.8% of 300,000 active. Potency, µM (series often up to 37.8 µM), usual class: inhibitors. Marburg virus pseudotyped entry inhibition, cell reporter. AID 540276; calls by dose curve; tested in HEK293 cells
LASV entry inh = inhibitors of Lassa virus binding or cell entry | Lassa virus pseudotype entry inhibition, cell reporter | Potency, µM (highest dose often 37.9 µM), actives largely listed as inhibitors | 1.2% of 300,000 active | AID 540256; calls by dose curve; tested in HEK293 cells; note: nearly all actives have a fitted effect of over 50% in size
HCV inhibitor = inhibitors of hepatitis C virus infection; Huh7.5.1 HCVcc-Cre infection, luciferase reporter, 44 h; Potency, µM (series often up to 41.8 µM), hits mostly inhibitors; 3.4% of 340,000 active; active = well fitted inhibition curve with a large enough effect; inconclusive = small, poorly fitted or top-dose-only effect, or another doubt; inactive = no such curve, though single readings can be large or run the other way
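Antiviral activity was scored by luciferase reporter output from cells infected with HCVcc-Cre (~0.5 moi) in presence of compound, 44 h infection period, cells seeded 1,000/well 4 h prior.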
Hits are given with their value; i = inactive; ? = inconclusive; nt = no result shown; [ ] = dose if it differs, or a comment.

SMILES	VACV Venus inh	FMDV antiviral	Vaccinia mCherry	MARV entry inh	LASV entry inh	HCV inhibitor
CCCCCCN1CCN(C2CN(Cc3ccc(C)cc3)S(=O)(=O)C2)CC1 (centres undefined)	i	i	i	nt	6.3µM	nt
O=C(CCN1CCN(Cc2ccccc2)CC1)NNC(=O)Cc1ccc(Cl)c(Cl)c1	?	i	28.2µM	i	i	?
COc1cc(CNC(C)(C)CO)ccc1OCC(=O)NC(C)(C)C	i	i	i	?	i	i
CSc1nc(N2CCOCC2)c2ccccc2n1	i	i	?	i	i	10µM
CCC(=O)N1CCCC(C)(C(=O)Nc2nccc3cccnc23)C1 (centres undefined)	i	i	i	nt	nt	nt
CSc1ccc(C(=O)C2CCCN(Cc3cc4ccccc4[nH]3)C2)cc1 (centres undefined)	i	?	?	3.5µM	?	?
O=C(Nc1cccc([N+](=O)[O-])c1)c1ccc2snnc2c1	nt	i	nt	nt	nt	i
Cc1cc(O)cc(O)c1-c1onc(C(F)(F)F)c1-c1cscn1	?	?	nt	?	i	?
CCCCCCSc1cc(-c2nc3ccc(C)cn3c2NCCCC)ccc1OC	?	35µM	i	nt	nt	i
COc1cc2c(c(OC)c1)C(=O)OC(C)CCCC(=O)CCCCC2 (centres undefined)	i	?	i	?	i	i
O=C(c1cn(-c2ccccc2)nc1-c1cccs1)N1CCN(c2ccccc2)CC1	nt	i	nt	?	i	7.1µM
Cn1nc(-c2ccccc2)cc1NC(=O)c1ccccc1	i	i	i	i	i	i
CCNC(=S)NC1CC2CCC(C1)N2Cc1ccccc1 (centres undefined)	i	nt	i	0.92µM	i	i
CCOc1cccc(-c2cc(C(=O)N/N=C/c3ccc(OC)c(CN4CCOCC4)c3)c3ccccc3n2)c1	i	i	i	8.2µM	?	i
O=C(NC1=NC2CCCCC2N1)c1ccccc1 (centres undefined)	i	12.6µM	i	?	?	i
Cn1c(Cl)nc2c1c(=O)n(Cc1cccc(Br)c1)c(=O)n2C	nt	i	nt	i	i	13µM
CC(C)NS(=O)(=O)c1ccc(CCC(=O)Nc2cc(Cl)ccc2Oc2ccccc2)cc1	?	?	nt	?	?	6.3µM
COc1ccc(-c2noc(CSc3nc4ccccc4[nH]3)n2)cc1	i	i	i	i	i	nt
COC(=O)[C@@]1(Cc2ccc(F)cc2)[C@H]2c3cc(C(=O)N(C)C)n(CCF)c3C[C@H]2CN1C(=O)c1ccccc1	i	i	i	nt	nt	nt
CC(C)c1nc2cccnc2n1C1CCN(C(=O)Cn2cccn2)CC1	i	i	i	nt	nt	nt
CC1CCN(S(=O)(=O)c2ccc3c(c2)N(CC(=O)NCc2ccccc2Cl)C(=O)CS3)CC1	i	i	i	nt	i	nt
O=C1CCN(Cc2ccc(Cl)cc2Cl)C(=O)N1	i	i	i	i	i	i
COc1cc2ccc(=O)oc2cc1O	i	?	i	nt	nt	i
C/C(=N\NC(=O)NC1CCCCC1)c1ccc(Cl)s1	i	i	i	i	?	3.2µM
CCOC(=O)c1ccc(NS(=O)(=O)c2c(N)n(C)c(=O)n(C)c2=O)cc1	?	i	i	nt	nt	10µM
SMILES	VACV Venus inh	FMDV antiviral	Vaccinia mCherry	MARV entry inh	LASV entry inh	HCV inhibitor
O=[N+]([O-])c1ccccc1/C=N/Nc1nc(N2CCCC2)nc(N2CCCC2)n1	i	?	i	?	i	i
CC(C)C(=O)N[C@H]1CCCN1C(=O)C=Cc1ccccc1	nt	nt	nt	i	?	nt
CCOC(=O)C1(Cc2cccc(OC)c2)CCN(CCO)CC1	i	i	i	i	i	i
CCOC(=O)c1c(NC(=O)CSc2nnc(-c3c[nH]c4ccccc34)n2CCOC)sc2c1CCCC2	?	i	?	i	?	11µM
O=C(N/N=C/c1ccc([N+](=O)[O-])s1)C(O)c1ccccc1 (centres undefined)	nt	i	nt	i	?	7.1µM
CCOc1ccc(C2CC(=O)N(c3cccc(F)c3)C3=C2C(=O)OC3)cc1 (centres undefined)	i	i	i	i	i	nt
CCC(=O)N[C@@H]1c2ccccc2C2(CCN(Cc3cnc(N(C)C)s3)CC2)[C@H]1OC	i	i	i	nt	nt	nt
COc1cc(=O)n2c(c1C(=O)NCc1ccco1)CCN(Cc1cccc(Cl)c1)CC2	i	i	i	nt	nt	nt
Cc1c(C(=O)NCC2(c3ccccc3)CCOCC2)cnn1-c1nccc(-c2ccco2)n1	i	i	i	nt	nt	nt
COc1ccc(/C=N/NC(=S)Nc2ccccc2[N+](=O)[O-])cc1O	?	i	i	?	23µM	?
CCOC(=O)c1ccc(Nc2nc3ccccc3nc2NS(=O)(=O)c2ccc(Cl)cc2)cc1	?	?	10µM	nt	i	nt
COc1ccc(NC(=O)c2ccc(-c3ccccc3)cc2)cc1NS(=O)(=O)c1ccc(F)cc1	?	?	i	?	?	4µM
C[C@H](CO)N1C[C@H](C)[C@@H](CN(C)S(=O)(=O)c2ccc(F)cc2)Oc2ccc(NC(=O)Nc3ccc(C(F)(F)F)cc3)cc2C1=O	?	?	?	nt	nt	31.6µM
O=C1N=C(N2CCOCC2)SC1=Cc1ccco1	i	i	i	i	i	i
c1ccc2c(N3CCCCC3)nc(N3CCCC3)nc2c1	nt	?	nt	?	?	3.2µM
